In all, about 8,300 sequences were measured (“log2 fold change of degron read counts, EGFP-low vs EGFP+ sorted cells (limma voom), compound-induced degradation”: median about -1.1, highest 2% from about 3.2 on). For the sample, the highest values were picked, then their nearest neighbours and some sequences at random.
Target: T1, CRBN, Q96SW2
T1 chain: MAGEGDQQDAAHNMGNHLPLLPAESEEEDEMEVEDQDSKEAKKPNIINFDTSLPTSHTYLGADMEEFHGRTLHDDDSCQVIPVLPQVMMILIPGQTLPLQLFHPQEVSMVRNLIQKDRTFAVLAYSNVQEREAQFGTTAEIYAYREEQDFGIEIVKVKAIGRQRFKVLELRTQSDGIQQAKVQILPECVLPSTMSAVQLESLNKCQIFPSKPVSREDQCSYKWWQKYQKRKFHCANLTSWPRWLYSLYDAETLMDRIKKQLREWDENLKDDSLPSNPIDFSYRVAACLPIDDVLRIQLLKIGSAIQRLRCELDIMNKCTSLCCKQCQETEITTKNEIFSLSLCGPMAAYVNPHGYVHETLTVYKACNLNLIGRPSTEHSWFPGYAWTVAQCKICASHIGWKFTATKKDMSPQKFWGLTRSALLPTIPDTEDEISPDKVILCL
Assay: log2 fold change of degron read counts, EGFP-low vs EGFP+ sorted cells (limma voom), compound-induced degradation; higher = more compound-induced degradation of the degron-EGFP fusion; degrons are variants of IKZF1/3 zinc finger 2; compound dose not given here
Details: Jurkat, 18 h

[1] = compound: compound 19 (5-tert-butyl-thalidomide)
[2] = compound: compound 22 (5-morpholino-thalidomide)
[3] = compound: compound 33 (diphenyl IMiD analogue)
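Note: pooled lentiviral library of zinc finger degron-EGFP fusions in mCherry-positive Jurkat cells, FACS-sorted after compound exposure, with degron abundance counted by next-generation sequencing.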

FRCEICGRNFTQKGNLLRHIKL [46F_47R_49E_50I_52G_53R_54N_55F_67L_, Q9UKT9]
log2 fold change of degron read counts [1]: -2.69 | log2 fold change of degron read counts [2]: -2.64 | log2 fold change of degron read counts [3]: -1.31 | log2 fold change of degron read counts (compound: thalidomide): -0.795

FACNQCGAFFTQKGNLLRHIKL [46F_47A_49N_50Q_52G_53A_54F_55F_67L_, Q9UKT9]
log2 fold change of degron read counts [1]: -1.64 | log2 fold change of degron read counts [2]: -2.14 | log2 fold change of degron read counts [3]: -1.53 | log2 fold change of degron read counts (compound: thalidomide): -2.28

FRCEICGRGFTQKGNLLRHIKL [46F_47R_49E_50I_52G_53R_54G_55F_67L_, Q9UKT9]
log2 fold change of degron read counts [1]: -2 | log2 fold change of degron read counts [2]: -1.92 | log2 fold change of degron read counts [3]: -0.0801 | log2 fold change of degron read counts (compound: thalidomide): -0.562

FSCEVCGASFTQKGNLLRHIKL [46F_47S_49E_50V_52G_53A_54S_55F_67L_, Q9UKT9]
log2 fold change of degron read counts [1]: 3.58 | log2 fold change of degron read counts [2]: 2.8 | log2 fold change of degron read counts [3]: 2.27 | log2 fold change of degron read counts (compound: thalidomide): 1.63

FCCEVCGASFTQKGNLLRHIKL [46F_47C_49E_50V_52G_53A_54S_55F_67L_, Q9UKT9]
log2 fold change of degron read counts [1]: 3.45 | log2 fold change of degron read counts [2]: 2.85 | log2 fold change of degron read counts [3]: 2.25 | log2 fold change of degron read counts (compound: thalidomide): 2.34

FWCNVCGASFTQKGNLLRHIKL [46F_47W_49N_50V_52G_53A_54S_55F_67L_, Q9UKT9]
log2 fold change of degron read counts [1]: 1.46 | log2 fold change of degron read counts [2]: 3.01 | log2 fold change of degron read counts [3]: 1.08 | log2 fold change of degron read counts (compound: thalidomide): -0.303

FECEVCGASFTQKGNLLRHIKL [46F_47E_49E_50V_52G_53A_54S_55F_67L_, Q9UKT9]
log2 fold change of degron read counts [1]: 2.09 | log2 fold change of degron read counts [2]: -1.03 | log2 fold change of degron read counts [3]: 1.48 | log2 fold change of degron read counts (compound: thalidomide): 2.32

FTCEVCGASFTQKGNLLRHIKL [46F_47T_49E_50V_52G_53A_54S_55F_67L_, Q9UKT9]
log2 fold change of degron read counts [1]: 2.27 | log2 fold change of degron read counts [2]: 2.96 | log2 fold change of degron read counts [3]: 2.53 | log2 fold change of degron read counts (compound: thalidomide): 3.12

FKCEVCGASFTQKGNLLRHIKL [46F_47K_49E_50V_52G_53A_54S_55F_67L_, Q9UKT9]
log2 fold change of degron read counts [1]: 1.43 | log2 fold change of degron read counts [2]: -1.05 | log2 fold change of degron read counts [3]: -2 | log2 fold change of degron read counts (compound: thalidomide): 0.154

FGCEVCGASFTQKGNLLRHIKL [46F_47G_49E_50V_52G_53A_54S_55F_67L_, Q9UKT9]
log2 fold change of degron read counts [1]: 3.37 | log2 fold change of degron read counts [2]: 2.27 | log2 fold change of degron read counts [3]: 1.58 | log2 fold change of degron read counts (compound: thalidomide): 0.816

FWCEVCGASFTQKGNLLRHIKL [46F_47W_49E_50V_52G_53A_54S_55F_67L_, Q9UKT9]
log2 fold change of degron read counts [1]: 3.77 | log2 fold change of degron read counts [2]: 3.54 | log2 fold change of degron read counts [3]: 2.67 | log2 fold change of degron read counts (compound: thalidomide): 1.37

FDCEVCGASFTQKGNLLRHIKL [46F_47D_49E_50V_52G_53A_54S_55F_67L_, Q9UKT9]
log2 fold change of degron read counts [1]: 2.81 | log2 fold change of degron read counts [2]: 0.541 | log2 fold change of degron read counts [3]: 0.131 | log2 fold change of degron read counts (compound: thalidomide): 0.979

Reference: the supplement of paper PMC12645437, “Orthogonal IMiD-Degron Pairs Induce Selective Protein Degradation in Cells” (ACS Chemical Biology, 2025)
